This is an account of results in PubChem BioAssay (NCI).

Where “and” joins values, the source holds several entries; their conditions need not be identical. Identical values can stand only once. About 83,000 compounds went through this panel and 20% of them were active in at least one assay; those are over-represented in the sample as a whole.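 Plates (96-well) were seeded with cells, treated with compound at one concentration, and incubated for 48 hours before percent growth was determined.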 Calls of active or inactive are those of the source.

One test deals with NCI-H322M lung. Put plainly: NCI-60 one-dose screen, 48 h (100 = growth as untreated, 0 = no growth, -100 = all killed). The settings on record: 0.25 µM. The procedure:
Growth inhibition of the NCI-H322M human Non-Small Cell Lung tumor cell line is measured as a screen for anti-cancer activity. Cells are grown in 96 well plates and exposed to the test compound for 48 hours. Compounds are tested at a single concentration, which is 10^-5 M for most compounds. The reported endpoint is percent growth (GI% or GIPRCNT), where numbers from 0 - 100% represent growth inhibition, and numbers from -100% - 0 represent cell death. For example, a value of 40 represents 60% growth inhibition. A value of 0 means no net growth occurred over the course of the experiment. A value of -40 indicates 40% of cells at the beginning of the experiment died by the end of the experiment. A value of -100 means all cells are dead at the end of the experiment.
NCI-60 Human Tumor Cell Lines Screen was performed using the standard one-dose NCI protocol, which is described in more detail at https://dtp.cancer.gov/discovery_development/nci-60/default.htm.
Compounds with GIPRCNT values below 10 were considered active. Activity score was based on GIPRCNT using the following formula: […]
Score is 0 for GIPRCNT values of 100 or above, 50 for GIPRCNT values of 0, and 100 for GIPRCNT values of -100.
For `CCCCCCCCCCCCCCCc1ccc(Cl)c(O)c1Cl` (tested in a mixture with another compound), the growth is 61.5% (inactive).

Staying with this test, now noted: 10 µM.
Regarding `CCCCCCCCCCCCCCCc1ccc(Cl)c(O)c1Cl` (tested in a mixture with another compound), the growth is 107% (inactive).

Staying with this test, now noted: 10 µM unless noted.
As for `CN(C)c1ccc2nc3ccc(=[N+](C)C)cc-3sc2c1`, the growth is 24.8% (inactive) and 11.7% (inactive) and 30.7% (inactive).
On the same count and under the same terms, in the case of `CNC(=O)c1cc(Oc2ccc(NC(=O)Nc3ccc(Cl)c(C(F)(F)F)c3)cc2)ccn1` it was -2.52% (active) and 18.3% (inactive); in that of `CN1C(=O)C(N=Nc2ccc([N+](=O)[O-])cc2)SC1=S` (stereo not given), 62.2% (inactive) and 71.8% (inactive).
The same measure, in the same setting: in the case of `Cc1cccc(/C=C\C(=O)c2ccc(Cl)cc2)c1` it was 103% (inactive) and 92.6% (inactive); in that of `Cc1ccc(NCSc2ccc(Cl)cc2)cc1`, 94.8% (inactive) and 94.6% (inactive).
The same measure, in the same setting: in the case of `CC(=O)Nc1cccc2c1CCCC2` it was 113% (inactive) and 98% (inactive).
On to `O=C1c2ccccc2C(=O)c2c(NCCNCCO)ccc(NCCNCCO)c21`, for which the growth is 7.84% (active) and 19.3% (inactive) and -5.07% (active).
The same measure, in the same setting: in the case of `CCC(O)c1ccccc1` (stereo not given) it was 114% (inactive) and 105% (inactive).
The same measure, in the same setting: to `O=c1c2ccccc2nc2n1Cc1nc3ccccc3c(=O)n1C2` belongs 97.8% (inactive) and 102% (inactive); to `Oc1nc(NCCc2ccccc2)sc1/C=C1\C=Nc2ncccc21`, 19.6% (inactive) and 5.21% (active); to `COc1cc(NS(C)(=O)=O)ccc1Nc1c2ccccc2nc2c(C)cccc12`, 22.8% (inactive) and 28.6% (inactive).
Still for that read-out and setting: in the case of `CNC(=O)c1ccc(C)c(-n2c(C)cc(OCc3ccc(F)cc3F)c(Br)c2=O)c1` it was 86.3% (inactive) and 92.8% (inactive).
Turning to `Cn1cc(-c2cc3c(Nc4ccc(CC(=O)Nc5cc(C(C)(C)C)on5)cc4)ncnc3[nH]2)cn1`, the growth was -15.1% (active) and -11.4% (active).
Same read-out and setting: in the case of `Oc1ccccc1/C=N\NC(=S)N/N=C/c1ccccc1O` it was 24.8% (inactive) and 29.7% (inactive); in that of `OC(COc1cccc2ccccc12)CN1CCN(c2ccc(Cl)cc2)CC1` (stereo not given), 90% (inactive) and 102% (inactive).
As to `CC(=O)Nc1cc(S(=O)(=O)O)cc2cc(S(=O)(=O)O)c(N=Nc3ccccc3)c(O)c12`, the growth is 112% (inactive) and 91.9% (inactive).
Same read-out and setting: to `CC(/C=N/N1C(=O)c2ccccc2C1=O)c1ccccc1` (stereo not given) belongs 98.1% (inactive); to `CCN(CC)CCNc1cc(-c2cccc(OC(F)(F)F)c2)nc2ccc(N3CCCC3)cc12`, 29.2% (inactive) and 18.9% (inactive) and 58.3% (inactive); to `N#C/C(=C/c1c(O)ccc2ccccc12)C(N)=O`, 107% (inactive).
Still for that read-out and setting: in the case of `CN1CCN(C2CCN(C(=O)Nc3cc(Oc4ccc(NC(=O)C5(C(=O)Nc6ccc(F)cc6)CC5)c(F)c4)ccn3)CC2)CC1` it was -27.6% (active) and 94% (inactive); in that of `CC(=O)Nc1ccc2cc3ccc(NC(C)=O)cc3nc2c1`, 64.3% (inactive) and 46.1% (inactive).
The same measure, in the same setting: in the case of `COc1cc(Nc2nc3ccccc3nc2NS(=O)(=O)c2ccc(NC(=O)c3ccc(C)c(OC)c3)cc2)cc(OC)c1` it was 49.3% (inactive) and -6.86% (active).
In the case of `N#C/C(=C1C=C/C(=N/O)C(Br)=C/1)c1ccccc1`, the growth was 42.4% (inactive).
`COc1ccc(S(=O)(=O)N2CCOCC2)cc1NC(=O)c1[nH]c(C)c2c1CCCCC2=O`: the growth was 105% (inactive) and 64.6% (inactive).
Still for that read-out and setting: in the case of `CC(=O)c1ccc2c(c1)N(CCCN1CCN(CCO)CC1)c1ccccc1S2` it was 98.8% (inactive) and 46.9% (inactive); in that of `CCOc1ccc2nc3cc(N)ccc3c(N)c2c1`, 36.7% (inactive) and 28.8% (inactive); in that of `CC(C(=O)O)n1cc(C#N)c(=O)[nH]c1=O` (stereo not given), 112% (inactive) and 111% (inactive).
Still for that read-out and setting: in the case of `S=C1SCN(Cc2ccccc2)CN1Cc1ccccc1` it was 94.5% (inactive).
Same read-out and setting: to `Nc1cc(-c2cccc(OC(F)(F)F)c2)nc2ccc(N3CCCC3)cc12` belongs 49.5% (inactive) and 51.3% (inactive) and 39% (inactive); to `O=C(O)C1(C(=O)O)CCC1.[NH2-].[NH2-].[Pt+2]`, 99.9% (inactive) and 110% (inactive); to `Cc1cc(=O)[nH]c(O)c1C#N`, 95.5% (inactive) and 99% (inactive).
With `Cn1c(=O)c2[nH]c(CCCCCCCCc3nc4ccccc4[nH]3)nc2n(C)c1=O`, the growth was 87.3% (inactive) and 99.6% (inactive).
Still for that read-out and setting: in the case of `Cc1cc(O)c(C(C)C)cc1S(=O)(=O)O` (tested in a mixture with another compound) it was 90.7% (inactive) and 24.7% (inactive) and 93.4% (inactive); in that of `O=[N+]([O-])c1ccc(N/N=C\c2cc(Br)ccc2O)nc1`, 24.2% (inactive) and 8.6% (active); in that of `COc1ccc2cc3[n+](cc2c1OC)CCc1cc2c(cc1-3)OCO2`, 96% (inactive) and 99.4% (inactive).
The same measure, in the same setting: in the case of `COc1ccc(/C(C#N)=C/c2ccccn2)cc1` it was 108% (inactive) and 110% (inactive); in that of `O=C1CCN(Cc2ccccc2)C(=S)N1`, 92.1% (inactive) and 93% (inactive).
On to `Nc1n[nH]c(=S)n1-c1ccc(Cl)cc1`, for which the growth is 98.7% (inactive).
